Reference: publication PMC4336329 (PLoS ONE, 2015)
The campaign covered roughly 310,000 compounds. About 14,000 (4.5%) showed an effect of 50% or more. The effect is printed as a negative number. For the sample, strong results were picked, then their nearest neighbours and some compounds at random.

target: human ether-à-go-go-related gene (hERG) potassium channel (human, UniProt Q12809); assay: primary screen, population patch clamp on CHO cells stably expressing hERG; higher = less effect of the substance
Sequence (Q12809 whole entry, looked up): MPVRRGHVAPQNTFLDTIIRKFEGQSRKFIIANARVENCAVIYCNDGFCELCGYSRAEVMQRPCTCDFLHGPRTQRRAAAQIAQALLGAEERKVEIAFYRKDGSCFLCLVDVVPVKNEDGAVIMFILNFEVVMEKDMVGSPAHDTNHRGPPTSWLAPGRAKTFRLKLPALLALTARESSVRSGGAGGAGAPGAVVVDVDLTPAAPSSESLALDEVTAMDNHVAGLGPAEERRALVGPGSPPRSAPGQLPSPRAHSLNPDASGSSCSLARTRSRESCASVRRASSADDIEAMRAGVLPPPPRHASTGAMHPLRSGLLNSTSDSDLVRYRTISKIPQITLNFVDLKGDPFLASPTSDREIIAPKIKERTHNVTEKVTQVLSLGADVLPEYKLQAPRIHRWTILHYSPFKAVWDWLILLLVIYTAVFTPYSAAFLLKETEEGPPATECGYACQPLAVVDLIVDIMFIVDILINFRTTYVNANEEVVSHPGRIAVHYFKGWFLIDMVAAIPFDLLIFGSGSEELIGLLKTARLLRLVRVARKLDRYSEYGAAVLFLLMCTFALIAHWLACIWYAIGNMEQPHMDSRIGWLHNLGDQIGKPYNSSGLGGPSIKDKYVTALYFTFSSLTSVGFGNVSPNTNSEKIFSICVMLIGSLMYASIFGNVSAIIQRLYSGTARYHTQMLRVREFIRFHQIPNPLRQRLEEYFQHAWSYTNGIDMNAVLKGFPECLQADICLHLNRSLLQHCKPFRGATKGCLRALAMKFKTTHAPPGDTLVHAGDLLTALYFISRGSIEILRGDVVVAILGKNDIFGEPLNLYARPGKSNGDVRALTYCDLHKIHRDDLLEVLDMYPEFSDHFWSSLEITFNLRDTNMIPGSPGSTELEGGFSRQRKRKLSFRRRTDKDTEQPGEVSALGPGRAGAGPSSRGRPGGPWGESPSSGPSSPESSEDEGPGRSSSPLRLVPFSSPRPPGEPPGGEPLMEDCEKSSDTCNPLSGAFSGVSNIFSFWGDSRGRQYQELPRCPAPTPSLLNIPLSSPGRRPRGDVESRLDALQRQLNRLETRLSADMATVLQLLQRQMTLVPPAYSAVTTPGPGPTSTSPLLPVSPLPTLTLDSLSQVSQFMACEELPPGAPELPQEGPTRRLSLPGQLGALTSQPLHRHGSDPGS
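Note: peak tail current of the secondary pulse compared with the same well before compound.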

SMILES	hERG current change (%, negative = inhibition) at 10uM [%]
O=C(c1ccc(Br)s1)N1CCCC1	-5.86
CCn1c(SCC(=O)NCc2ccc3c(c2)OCO3)nnc1-c1ccco1	-5.03
COc1ccc(CNC(=O)C2(CC3CC(c4ccccc4)=NO3)CCN(C(=O)C3CCCC3)CC2)cc1 (centres unmarked)	-71.6
COC(=O)CSc1nnc(CSc2nc(C)cc(C)n2)n1Cc1ccco1	7.23
NS(=O)(=O)c1cccc(NC(=O)Cc2ccc(Cl)c(Cl)c2)c1	6.09
O=C(c1ccc2c(c1)OCO2)N1CCN(c2ccccc2)CC1	-10.9
O=C(c1ccco1)N1CCN(C(c2ccccc2Cl)c2nnnn2Cc2cccs2)CC1 (centres unmarked)	-56.2
CCc1nc(OCCN(C)C)c2oc3ccccc3c2n1	-4.1
CCN(CC)CCNC(=O)c1cc2c(-c3ccc(Cl)cc3)nn(C)c2s1	-69.6
Cc1cc(Nc2c(C)n(C)n(-c3ccccc3)c2=O)n2c(nc3cc(F)c(F)cc32)c1C#N	19.2
Cc1ccc2c(c1)nnn2C1CCN(CC(=O)N2CCN(c3ccc(F)cc3)CC2)CC1	-70.3
Cc1ccc(C(=O)N2CCN(CCNC(=O)C(=O)NC(C)C)CC2)cc1	9.12
Cc1ccc(C(=O)N2CCN(C34CC5CC(CC(C5)C3)C4)CC2)o1	-29.4
Cc1ccc(S(=O)(=O)N2CCN3CCCC3C2)cc1 (centres unmarked)	-6.76
Cc1ccccc1-c1nnc(CN2CCN(C(=O)c3ccco3)CC2)o1	-14.2
Cc1cccc(NC(=O)CSc2nc(=O)n(CCCN3CCOCC3)c3c2CCCC3)c1	-42.4
COc1ccc(NC(=O)CSc2nc3c(sc4ccccc43)c(=O)n2CCCN2CCCC2)cc1	-30.8
COc1ccc(-c2nnc(N3CCCCC3)c3ccccc23)cc1	-47.3
COc1cc(C(=O)OCC(=O)N2CC(C)OC(C)C2)cc(OC)c1OC (centres unmarked)	33
CC#CCCc1nc2ccccc2c(=O)n1N	15.9
Cc1ccc(CN2CCN(Cc3ccncc3)CC2CCO)o1 (centres unmarked)	-8.3
COc1ccc(CCNC(=O)c2cc(-c3ccc4c(c3)OCO4)on2)cc1OC	-4.11
CCCCn1c(N)nc2ccccc21.Cl	-8.47

SMILES	hERG current change (%, negative = inhibition) at 10uM [%]
Cc1cc(OCc2nc3ccccc3s2)ccc1N	-1.17
Cc1ccc(NC(=S)N(CCCN2CCCC(C)C2)Cc2ccco2)cc1C (centres unmarked)	-76.2
COc1ccc(NC(=O)CCS(=O)(=O)c2cc3c(cc2Cl)NC(=O)CO3)cc1OC	9.57
COC(=O)c1cc(N=CC2=C(O)CC(C)(C)CC2=O)cc(C(=O)OC)c1	-16.3
O=C(CSc1nnc(COc2cccc3ccccc23)o1)N1c2ccccc2CCc2ccccc21	7.68
COc1ccc(OC)c(Nc2nc(-c3ccccc3O)nc3ccccc23)c1	18.7
CCOC(=O)c1c(NC(=O)c2ccco2)n(C2CCCCC2)c2nc3ccccc3nc12	-35.6
CCOC(=O)c1nc2cc3n(c(C)c-2c1C)C(C)C(C)=C3C.Cl (centres unmarked)	-42.8
CN(CC(=O)NCc1ccc(Cl)cc1)S(=O)(=O)c1cccc2nsnc12	-52.5
COC(=O)CCC(C)N1CCC(Oc2ccc(C(=O)N3CCCC3)cc2)CC1 (centres unmarked)	-11
COc1cc(NC(=O)C/C(C)=N/NC(=O)c2cccc(O)c2)c(OC)cc1Cl	-8.16
CC(=O)Nc1ccc(S(=O)(=O)Nc2ccc3c(c2)OCCO3)cc1Cl	15.5
COc1ccc(N2CCN(C(=O)C3CCN(S(=O)(=O)c4ccc(F)cc4)CC3)CC2)cc1	-48.3
Cc1ccc(CSCCNC(=O)c2cccc([N+](=O)[O-])c2)cc1	-64.1
O=C(CCc1ccccc1)OCCOC(=O)CCc1ccccc1	22.1
O=C(CSc1nnc(-c2cccc(S(=O)(=O)N3CCOCC3)c2)n1C1CCCCCC1)NCc1ccccc1	-17.5
CCOC(=O)C1=C(COC(=O)CC(C)c2ccccc2)NC(=O)NC1C (centres unmarked)	-17.8
O=C(CCN1C(=O)c2ccccc2C1=O)NCCCn1ccnc1	11.3
O=C(/C=C/c1ccc([N+](=O)[O-])cc1)Nc1cccnc1	-62.7
O=C(Nc1ccc(N2CCN(C(=O)c3ccco3)CC2)c(Cl)c1)c1cc2ccccc2o1	-67.9
O=C(c1ccco1)N1CCN(C(=S)NCc2ccc(F)cc2)CC1	-53.1
CCN(CC)C(=O)CSC1=Nc2ccccc2C2=NC(c3ccccc3)C(=O)N12 (centres unmarked)	-46.4
Cn1c(O)c(C=NC2CCN(Cc3ccccc3)CC2)c(=O)n(C)c1=O	-20.4

SMILES	hERG current change (%, negative = inhibition) at 10uM [%]
COc1ccccc1N1CCN(C(=O)c2cc3c(=O)n4ccccc4nc3s2)CC1.Cl	-53.2
COCCCn1c(N)c(C(=O)OC(C)COC)c2nc3ccccc3nc21 (centres unmarked)	0.737
COc1ccc(CNCCCO)cc1OC	4.57
Cc1cc(N(C)C)c(C#N)c(N2CCCCC2)n1	-4.92
CCn1c(SCC(=O)Nc2ccc(OC)c(OC)c2)nnc1-c1cccs1	-14.1
CC(=O)OCC1OC(OCc2cn(C[C@H]3CC[C@@H]([C@@H]4CC[C@H](Cn5cc(COC6OC(COC(C)=O)C(OC(C)=O)C(OC(C)=O)C6OC(C)=O)nn5)O4)O3)nn2)C(OC(C)=O)C(OC(C)=O)C1OC(C)=O (some centres unmarked)	0.857
O=C(NCC(c1cccnc1)N1CCN(c2ccc(F)cc2)CC1)OCc1ccccc1 (centres unmarked)	-56.8
Cc1ccc(C)c(S(=O)(=O)N2CCN(C(=O)CCc3nc4ccccc4c(=O)[nH]3)CC2)c1	-47.1
COc1ccc(N2CCN(C(=O)CSc3ncccc3-c3nc4ccccc4[nH]3)CC2)cc1	-53.4
COCCNc1c2c(nc3ccccc13)CCC2.Cl	-58.5
O=C(O)c1ccc(Nc2nc(-c3cccnc3)cs2)cc1O	9.69
CC1(C)C(=O)Nc2ccccc2N1C(=O)COC(=O)CSc1ccc(F)cc1	-2.24
O=C(CCCSc1nc2ccccc2[nH]1)NCc1ccccc1Cl	-19.3
CCOC(=O)C1=NN(c2ccccc2)C(c2ccccc2)CC1=O (centres unmarked)	5.31
Cc1cc(C)nc(NC(N)=NC(C)c2ccccc2)n1 (centres unmarked)	-0.0621
O=C(c1noc2c1CCCC2)N1CCC(CO)(Cc2ccccc2Cl)CC1	-22.9
CCCCC(=O)Nc1cc(N(C)C)nc2ccccc12	-66.3
Cc1c(NC(=S)Nc2ccccc2)c(=O)n(-c2ccccc2)n1C	32.9
CCN(CC)CCn1c2c(c(SCC(=O)Nc3nc(C)cs3)nc1=O)CCCC2	-70.1
COc1ccc(NC(=O)CSc2nnc(-c3ccoc3C)n2CC2CCCO2)cc1 (centres unmarked)	-5.04
COC(=O)c1cc(S(=O)(=O)NCC2CCN(Cc3ccc(C)cc3)CC2)c[nH]1	-73.8
O=C(NCC1CC1)c1ccccc1Cl	11.6
COc1ccccc1NC(=S)N(c1ccccc1)C(C)C	6.18

SMILES	hERG current change (%, negative = inhibition) at 10uM [%]
COc1cccc(NC(=O)CSc2nc3c(sc4ccccc43)c(=O)n2CCN(C)C)c1.Cl	-65.5
CC(C)c1ccc(S(=O)(=O)N2CCN(C(=O)C3CCCC3)CC2)cc1	2.78
Cc1nn(C)cc1CNC(=O)C1C2CCC(O2)C1C(=O)O (centres unmarked)	23.7
COc1ccc2[nH]c(C(=O)Nc3ccc(F)cc3Br)cc2c1	11.7
CC1CN(CCc2ccccc2)c2nc3c(c(=O)n(CC(N)=O)c(=O)n3C)n2C1 (centres unmarked)	2.53
COc1cc(C(=O)NCC(=O)OCCN2C(=O)c3ccccc3C2=O)cc(OC)c1OC	4.2
O=C(Nc1ccc(C(=O)N2CCCC2)cc1)c1ccccc1F	-4.82
CCOC(=O)c1cc(C)sc1NC(=O)CN1CCN(C(=O)C2CCCO2)CC1 (centres unmarked)	-31
Cc1csc2c(NC3CCN(Cc4ccccc4)CC3)ncnc12	-31.8
Cc1ccc(C(=O)ON=C2CCN(c3ccc([N+](=O)[O-])cc3)CC2)cc1	-60.9
OC(CN1CCCCC1)Cn1c2ccc(Cl)cc2c2cc(Cl)ccc21 (centres unmarked)	-29.6
CC(=O)N1CCN(c2ccc(NC(=O)c3ccc4ccccc4c3)cc2)CC1	-7.05
CCCCC(=O)Nc1ccc(N2CCN(C(=O)c3ccco3)CC2)cc1	-18.1
CC1CCCCC1NC(=O)CCNS(=O)(=O)c1ccc2c(c1)CCC(=O)N2 (centres unmarked)	6.25
CCc1nnc(NC(=O)CSc2nnc(COc3ccccc3)n2Cc2ccccc2)s1	5.71
Cc1cccc(NC(=S)NCCN2CCOCC2)c1C	13.9
Cc1nc(SCC(=O)NC(=O)NC(C)(C)C)nc(C)c1C	-8.95
Cc1cc(Cl)c(OCCOCCN2CCNCC2)c(Cl)c1.O=C(O)C(=O)O	-7.47
Cc1noc2ncnc(N3CCCC3)c12	5.93
COc1ccccc1C(=O)NC(CCSC)C(=O)N1CCN(C(C)=O)CC1 (centres unmarked)	-0.345
